# PubChem BioAssay AID1690 (NMMLSC, 2009)
# Entries with a potency or affinity are not part of this list. Activity calls are given as the source filed them.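 How the source made its calls: active means combined score above 51, weighing potency under 20 µM and fitted curve span over 20%; inactive means the rest.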
# Target: Broad substrate specificity ATP-binding cassette transporter ABCG2 (Homo sapiens) (UniProt Q9UNQ0)
# Assay: blockers of JC-1 export by ABCG2 – Ig-MXP3 cells, flow cytometry, dose response (AID 1690)
# Settings: JC-1 efflux; series mostly up to 33.3 µM
# Broad substrate specificity ATP-binding cassette transporter ABCG2 (Homo sapiens), sequence (Q9UNQ0 whole entry, looked up): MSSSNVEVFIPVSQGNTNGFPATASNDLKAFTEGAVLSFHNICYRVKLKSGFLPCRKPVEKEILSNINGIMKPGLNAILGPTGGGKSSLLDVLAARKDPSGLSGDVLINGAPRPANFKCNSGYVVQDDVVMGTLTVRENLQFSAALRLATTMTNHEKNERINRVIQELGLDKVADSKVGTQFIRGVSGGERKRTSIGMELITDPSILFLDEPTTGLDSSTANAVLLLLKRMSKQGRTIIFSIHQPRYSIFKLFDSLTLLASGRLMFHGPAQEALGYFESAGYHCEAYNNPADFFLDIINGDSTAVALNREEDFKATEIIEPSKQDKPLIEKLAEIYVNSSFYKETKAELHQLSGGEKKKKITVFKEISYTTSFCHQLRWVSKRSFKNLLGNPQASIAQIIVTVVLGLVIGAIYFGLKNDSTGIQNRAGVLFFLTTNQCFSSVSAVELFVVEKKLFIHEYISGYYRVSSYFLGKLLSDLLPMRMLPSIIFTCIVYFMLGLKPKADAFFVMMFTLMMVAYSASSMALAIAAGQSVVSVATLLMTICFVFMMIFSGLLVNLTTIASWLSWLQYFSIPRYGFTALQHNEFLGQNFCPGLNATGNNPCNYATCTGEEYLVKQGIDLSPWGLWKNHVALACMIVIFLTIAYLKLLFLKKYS
row,Compound,outcome
1,N#CC(C#N)=C1C=C2C=C(N3CCOCC3)CCC2CC1 (stereo unspecified),inactive
2,COc1ccc(CCNC(=O)COC(=O)/C=C/c2ccc(OC)c(OC)c2)cc1,inactive
3,COC(=O)c1cc(NC(=O)c2ccccc2)c(=O)oc1/C=C/Nc1ccc(Oc2ccccc2)cc1,inactive
4,CN1CCN(C2=CC3=CC(=C(C#N)C#N)CCC3CC2)CC1 (stereo unspecified),inactive
5,CCN1/C(=C\C=C\c2oc3ccc4ccccc4c3[n+]2CC)Oc2ccc3ccccc3c21,inactive
6,CCCCn1c(O)c(N=Nc2ccccn2)c2ccccc21,inactive
7,N#CC(C#N)=C1C=C2C=C(N3CCCCCC3)CCC2CC1 (stereo unspecified),inactive
8,CCCCN1/C(=C/c2ccc3ccccc3[n+]2CC)Sc2ccccc21,inactive
9,CNc1nc2cc([N+](=O)[O-])c([N+](=O)[O-])cc2nc1NC,inactive
10,CCOC(=O)c1sc2cc([N+](=O)[O-])cc(SCC(C)C)c2c1N,inactive
11,CN(C)c1ccc(/C=C2\SC(=S)N(Nc3ncc(C(F)(F)F)cc3Cl)C2=O)cc1,inactive
12,COc1ccc(/C=N/NC(=O)c2cccnc2)cc1CN1CCN(c2ccc(F)cc2)CC1,inactive
13,CC(=O)Nc1ccc(Nc2ccc(S(=O)(=O)C(F)(F)F)cc2[N+](=O)[O-])cc1,inactive
14,COc1ccccc1Nc1nc2nonc2nc1N1CCCCC1C (stereo unspecified),inactive
15,Cc1nc2cc(-c3cccc(F)c3)nn2c(N2CCN(C(=O)c3ccco3)CC2)c1C,inactive
16,CCN(CC)C1=CC2=CC(=C(C#N)C#N)CCC2CC1 (stereo unspecified),inactive
